Assay results reported in PubChem BioAssay.
Values without a mark were called inactive. Activity calls are given as the source filed them. Rule as the data show it, unless noted: active = inhibition above about 44%; inactive = the rest. Numbered stars: 1 amine (or outer) side, 2 acyl side, 3 side chain; on linkers, the order of the positions; unused ones are H or OH. Bridge positions count the residues as written; N and C are the ends. Square brackets hold non-standard residues; d marks the D form. Peptide text beside a SMILES is read from it. ξ: configuration not given here. X1 = CC[C@H](CCC[C@@H](O)[C@@H](C)C(=O)O[C@H](C)[C@@H](C)C/C=C(C)/C(=C\C(=O)[*:1])OC)O[*:2]; NMeξIle = CC[C@H](C)C(NC)C(=O)O; NMeV = CN[C@H](C(=O)O)C(C)C; NMeS = CN[C@@H](CO)C(=O)O

Columns and labels:
[1] = target: Nuclear receptor coactivator 3 (Homo sapiens) (UniProt Q9Y6Q9); assay: NCOA3 GAL4-fusion reporter inhibition – cell-based, luminescence, quadruplicate, confirmation (AID 588792;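 active = mean inhibition over 43.08%, the solvent-only control mean plus 3 SD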;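 also: 0% = DMSO treated cells and 100% = gossypol at 36 µM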); conditions: HEK293 GAL4-SRC3 luciferase reporter, at 3.6 µM, active compounds read high
[2] = tested on: transactivating tegument protein VP16 (Human herpesvirus 1), Gal4-VP16 luciferase reporter; assay: repression of VP16-driven luciferase reporter – cell-based, luminescence, high throughput, counter-screen for SRC3 inhibitor project (AID 588794; in the data active = inhibition above about 30%); conditions: mammalian cells, at 3.6 µM, active compounds read high
[3] = target: Nuclear receptor coactivator 1 (Homo sapiens) (UniProt Q15788); assay: NCOA1 GAL4-fusion reporter inhibition – cell-based, luminescence, quadruplicate, confirmation (AID 588820;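 active = mean inhibition above 46.68%, the untreated control wells mean plus 3 SD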;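 also: 0% = DMSO wells and 100% = gossypol 36 µM treated wells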); conditions: HEK293 GAL4-SRC1 luciferase reporter, at 3.6 µM, active compounds read high
[4] = repression of VP16-driven luciferase reporter – cell-based, luminescence, high throughput, counter-screen for SRC1 inhibitor project (AID 588824; in the data active = inhibition above about 25%); conditions: cell-based VP16 transactivation luciferase luminescence; at 3.6 µM; active compounds read high
[5] = StAR promoter reporter inhibitors, counter-screen for LRH-1 inverse agonist project, cell-based, luminescence, high throughput (AID 651611; in the data active = inhibition above about 28%); conditions: StAR promoter luciferase reporter counterscreen, at 3.6 µM, active compounds read high
[6] = target: Nuclear receptor subfamily 5 group A member 2 (Homo sapiens) (UniProt O00482); assay: NR5A2 activity suppression in reporter cells – cell-based, luminescence, confirmation (AID 651613; in the data active = inhibition above about 42%;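 also: HEK293T cells co-transfected with LRH-1 and StAR promoter luciferase reporter; 0% = vehicle wells and 100% = parental cells lacking receptor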); conditions: cell-based LRH-1 luciferase reporter, inverse agonism; at 3.6 µM; active compounds read high
[7] = target: Steroidogenic factor 1 (Homo sapiens) (UniProt Q13285); assay: inverse agonism at SF1 nuclear receptor – cell-based, luminescence, high throughput, counter-screen for LRH-1 inverse agonist project (AID 651614); conditions: cell-based SF1 luciferase reporter, at 3.6 µM, active compounds read high;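 also: cells cotransfected with StAR promoter reporter and SF1 expression vector; 0% = vehicle on cells with receptor and 100% = vehicle on cells lacking receptor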
[8] = compounds suppressing VP16-driven luciferase signal – cell-based, luminescence, high throughput, counter-screen for LRH-1 inverse agonist project (AID 651615; in the data active = inhibition above about 33%); conditions: Gal4-VP16 luciferase reporter cells, at 3.6 µM, active compounds read high

Chain of Steroidogenic factor 1 (Homo sapiens) (Q13285 whole entry, looked up, the tested form may be a part): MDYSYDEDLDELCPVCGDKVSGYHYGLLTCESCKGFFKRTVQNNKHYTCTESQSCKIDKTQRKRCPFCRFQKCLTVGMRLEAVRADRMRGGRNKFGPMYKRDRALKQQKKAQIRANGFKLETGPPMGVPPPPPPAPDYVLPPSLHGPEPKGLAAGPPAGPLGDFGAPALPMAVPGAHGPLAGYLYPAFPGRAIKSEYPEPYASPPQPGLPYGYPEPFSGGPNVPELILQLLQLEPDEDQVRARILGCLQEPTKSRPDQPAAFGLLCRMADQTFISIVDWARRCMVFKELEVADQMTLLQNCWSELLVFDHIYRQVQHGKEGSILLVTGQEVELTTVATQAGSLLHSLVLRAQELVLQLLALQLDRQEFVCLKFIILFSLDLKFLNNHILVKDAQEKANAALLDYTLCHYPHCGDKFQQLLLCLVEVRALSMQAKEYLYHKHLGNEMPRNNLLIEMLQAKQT
Chain of Nuclear receptor coactivator 1 (Homo sapiens) (Q15788 whole entry, looked up, the tested form may be a part): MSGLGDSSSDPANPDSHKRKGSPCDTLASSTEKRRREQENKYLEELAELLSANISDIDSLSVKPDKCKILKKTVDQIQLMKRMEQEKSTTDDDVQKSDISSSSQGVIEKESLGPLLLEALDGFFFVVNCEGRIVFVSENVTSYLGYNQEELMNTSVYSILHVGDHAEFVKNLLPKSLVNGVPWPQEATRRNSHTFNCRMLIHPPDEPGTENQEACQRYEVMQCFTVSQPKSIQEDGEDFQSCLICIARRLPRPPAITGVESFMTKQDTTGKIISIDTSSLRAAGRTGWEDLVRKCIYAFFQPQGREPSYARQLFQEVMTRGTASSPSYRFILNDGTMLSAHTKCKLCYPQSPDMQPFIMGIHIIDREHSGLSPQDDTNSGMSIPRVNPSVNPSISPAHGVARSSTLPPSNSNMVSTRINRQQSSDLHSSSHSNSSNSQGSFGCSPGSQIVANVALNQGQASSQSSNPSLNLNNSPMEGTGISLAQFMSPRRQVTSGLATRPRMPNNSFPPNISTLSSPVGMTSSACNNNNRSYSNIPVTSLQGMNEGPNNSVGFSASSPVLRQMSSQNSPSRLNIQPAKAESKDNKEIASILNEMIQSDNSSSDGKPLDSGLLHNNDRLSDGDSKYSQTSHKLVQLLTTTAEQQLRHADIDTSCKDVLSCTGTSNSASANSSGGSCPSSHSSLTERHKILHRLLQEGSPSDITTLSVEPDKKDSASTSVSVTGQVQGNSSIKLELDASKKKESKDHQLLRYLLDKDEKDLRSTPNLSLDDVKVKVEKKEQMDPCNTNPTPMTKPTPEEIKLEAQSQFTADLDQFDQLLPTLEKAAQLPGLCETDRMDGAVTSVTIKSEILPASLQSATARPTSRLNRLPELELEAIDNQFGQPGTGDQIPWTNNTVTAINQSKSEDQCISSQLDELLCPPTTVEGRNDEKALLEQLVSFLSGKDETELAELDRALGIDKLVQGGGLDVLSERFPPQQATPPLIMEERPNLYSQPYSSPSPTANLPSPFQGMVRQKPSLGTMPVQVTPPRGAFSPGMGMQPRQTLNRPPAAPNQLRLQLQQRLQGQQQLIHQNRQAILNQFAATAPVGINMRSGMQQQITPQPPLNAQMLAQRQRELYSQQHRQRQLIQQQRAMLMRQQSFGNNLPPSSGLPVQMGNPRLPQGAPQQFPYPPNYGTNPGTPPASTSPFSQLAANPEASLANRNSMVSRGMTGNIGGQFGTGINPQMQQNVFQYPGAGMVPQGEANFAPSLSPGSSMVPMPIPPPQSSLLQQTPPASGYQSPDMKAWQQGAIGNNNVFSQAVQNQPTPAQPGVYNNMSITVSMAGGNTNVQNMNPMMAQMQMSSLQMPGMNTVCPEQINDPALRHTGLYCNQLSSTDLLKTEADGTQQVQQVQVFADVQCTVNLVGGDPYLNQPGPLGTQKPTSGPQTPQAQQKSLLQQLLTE
Chain of Nuclear receptor coactivator 3 (Homo sapiens) (Q9Y6Q9 whole entry, looked up, the tested form may be a part): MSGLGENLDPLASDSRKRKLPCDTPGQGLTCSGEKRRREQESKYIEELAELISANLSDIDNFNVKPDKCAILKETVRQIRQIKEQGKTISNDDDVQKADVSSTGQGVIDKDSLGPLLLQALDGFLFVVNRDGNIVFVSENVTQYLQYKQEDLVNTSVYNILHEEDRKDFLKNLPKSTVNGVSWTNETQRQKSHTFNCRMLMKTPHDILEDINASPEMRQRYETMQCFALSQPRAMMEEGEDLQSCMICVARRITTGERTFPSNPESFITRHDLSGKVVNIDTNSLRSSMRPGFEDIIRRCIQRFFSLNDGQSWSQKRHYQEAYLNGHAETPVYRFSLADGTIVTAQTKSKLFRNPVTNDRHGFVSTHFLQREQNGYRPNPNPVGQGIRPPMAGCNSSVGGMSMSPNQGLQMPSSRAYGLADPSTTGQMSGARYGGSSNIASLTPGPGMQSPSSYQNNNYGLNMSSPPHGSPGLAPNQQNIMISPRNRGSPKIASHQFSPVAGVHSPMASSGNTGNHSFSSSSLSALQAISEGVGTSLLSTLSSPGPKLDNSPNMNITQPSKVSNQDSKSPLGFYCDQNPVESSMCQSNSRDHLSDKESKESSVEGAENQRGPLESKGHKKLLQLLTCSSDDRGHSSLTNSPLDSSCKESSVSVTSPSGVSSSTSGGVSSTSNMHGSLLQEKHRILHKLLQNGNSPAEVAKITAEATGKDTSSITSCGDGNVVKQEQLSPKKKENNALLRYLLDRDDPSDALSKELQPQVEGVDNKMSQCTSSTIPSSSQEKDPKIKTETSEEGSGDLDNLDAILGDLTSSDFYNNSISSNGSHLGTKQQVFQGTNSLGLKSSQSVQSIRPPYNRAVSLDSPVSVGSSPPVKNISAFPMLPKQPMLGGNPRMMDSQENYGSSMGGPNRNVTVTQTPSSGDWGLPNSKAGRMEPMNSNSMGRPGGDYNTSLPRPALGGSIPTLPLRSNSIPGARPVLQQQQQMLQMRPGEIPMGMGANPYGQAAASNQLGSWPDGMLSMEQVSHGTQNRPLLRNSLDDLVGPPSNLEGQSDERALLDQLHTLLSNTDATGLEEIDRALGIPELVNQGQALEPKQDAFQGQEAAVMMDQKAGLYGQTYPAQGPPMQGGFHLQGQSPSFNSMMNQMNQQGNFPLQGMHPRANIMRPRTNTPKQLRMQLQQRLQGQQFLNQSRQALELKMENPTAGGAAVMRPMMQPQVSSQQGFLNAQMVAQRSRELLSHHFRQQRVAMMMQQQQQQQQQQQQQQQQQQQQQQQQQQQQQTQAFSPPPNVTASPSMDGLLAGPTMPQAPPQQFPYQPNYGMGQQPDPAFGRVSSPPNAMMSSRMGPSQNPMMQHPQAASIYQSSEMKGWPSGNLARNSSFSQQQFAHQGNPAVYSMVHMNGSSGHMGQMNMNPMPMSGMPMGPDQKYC
Chain of Nuclear receptor subfamily 5 group A member 2 (Homo sapiens) (O00482 whole entry, looked up): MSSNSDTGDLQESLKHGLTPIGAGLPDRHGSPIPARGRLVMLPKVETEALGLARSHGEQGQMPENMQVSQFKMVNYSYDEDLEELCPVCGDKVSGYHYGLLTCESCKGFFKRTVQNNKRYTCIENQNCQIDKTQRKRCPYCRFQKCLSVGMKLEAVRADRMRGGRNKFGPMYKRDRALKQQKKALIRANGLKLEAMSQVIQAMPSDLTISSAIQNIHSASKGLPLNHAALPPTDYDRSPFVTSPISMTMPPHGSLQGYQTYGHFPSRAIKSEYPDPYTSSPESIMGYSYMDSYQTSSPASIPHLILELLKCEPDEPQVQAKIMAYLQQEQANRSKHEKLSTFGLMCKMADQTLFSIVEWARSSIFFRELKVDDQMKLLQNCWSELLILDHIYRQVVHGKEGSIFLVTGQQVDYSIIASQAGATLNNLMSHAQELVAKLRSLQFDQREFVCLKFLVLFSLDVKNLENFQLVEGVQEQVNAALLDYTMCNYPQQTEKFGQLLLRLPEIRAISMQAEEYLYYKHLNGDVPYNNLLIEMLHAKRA

Compound: COC1C=CC=C(C)C(=O)NC2=CC(=O)C(N)=C(CC(C)CC(OC)C(O)C(C)C=C(C)C1OC(N)=O)C2=O (stereo unspecified)
- inhibition [1]: 78.9% (active)
- inhibition [2]: 81.6% (active)
- inhibition [3]: 18.4%
- inhibition [4]: 82.3% (active)
- inhibition [5]: 73.2% (active)
- inhibition [6]: 93.7% (active)
- inhibition [7]: 85.5% (active)
- inhibition [8]: 85.7% (active)

Compound: Cc1cc(-c2nnc(SCC(=O)Nc3ccccc3C(F)(F)F)o2)c(C)n1-c1ccccc1
- inhibition [1]: 33.3%
- inhibition [2]: 11.2%
- inhibition [3]: -7.25%
- inhibition [4]: -22.9%
- inhibition [5]: 28.2% (active)
- inhibition [6]: -50.2%
- inhibition [7]: 14.8%
- inhibition [8]: -38.7%

Compound: CC1CCc2nc(NC(=O)CSc3nc4ccccc4o3)sc2C1 (stereo unspecified)
- inhibition [1]: 14.2%
- inhibition [2]: 15.8%
- inhibition [3]: -11.1%
- inhibition [4]: -33.6%
- inhibition [5]: 5.74%
- inhibition [6]: -27.5%
- inhibition [7]: 7.34%
- inhibition [8]: -33.5%

Compound: O=c1c2ccccc2sc2ccc(C#CC3(O)CCCCC3)cc12
- inhibition [1]: 87.4% (active)
- inhibition [2]: 84.4% (active)
- inhibition [3]: 76.2% (active)
- inhibition [4]: 75% (active)
- inhibition [5]: 84.3% (active)
- inhibition [6]: 56% (active)
- inhibition [7]: 76.5% (active)
- inhibition [8]: 71.2% (active)

Compound: CCc1ccccc1Nc1nn2c(=O)c3ccc(C(=O)NCc4ccccn4)cc3nc2s1
- inhibition [1]: 33.3%
- inhibition [2]: 61.3% (active)
- inhibition [3]: 42%
- inhibition [4]: 59.9% (active)
- inhibition [5]: 57.3% (active)
- inhibition [6]: 67.3% (active)
- inhibition [7]: 76% (active)
- inhibition [8]: 72% (active)

Compound: CC(=O)c1cccc(N=c2scc(-c3ccc(S(=O)(=O)N4CCOCC4)cc3)n2CCO)c1
- inhibition [1]: 21.9%
- inhibition [2]: 47.4% (active)
- inhibition [3]: -14.3%
- inhibition [4]: 49.4% (active)
- inhibition [5]: 35.2% (active)
- inhibition [6]: 63.3% (active)
- inhibition [7]: 69.7% (active)
- inhibition [8]: 61.1% (active)

Compound: C[n+]1c(-c2ccccc2)cc2c(=Cc3ccccc3)c3ccccc3n21
- inhibition [1]: 39.3%
- inhibition [2]: 70.3% (active)
- inhibition [3]: 27.9%
- inhibition [4]: 63.3% (active)
- inhibition [5]: 54.9% (active)
- inhibition [6]: 98.1% (active)
- inhibition [7]: 87.2% (active)
- inhibition [8]: 84.3% (active)

Compound: CC(=NNC(=S)Nc1ccccc1Cl)c1ccccn1
- inhibition [1]: 41.9%
- inhibition [2]: 71.8% (active)
- inhibition [3]: 18.6%
- inhibition [4]: 73% (active)
- inhibition [5]: 84.3% (active)
- inhibition [6]: 106% (active)
- inhibition [7]: 91.1% (active)
- inhibition [8]: 83.9% (active)

Compound: CCC(C)n1ncn(-c2ccc(N3CCN(c4ccc(O)cc4)CC3)cc2)c1=O (stereo unspecified)
- inhibition [1]: 32.4%
- inhibition [2]: 51.9% (active)
- inhibition [3]: 20.6%
- inhibition [4]: 54.8% (active)
- inhibition [5]: 63.1% (active)
- inhibition [6]: 76.7% (active)
- inhibition [7]: 70.8% (active)
- inhibition [8]: 73.1% (active)

Compound: Cc1ccnc2c1ccc1c(C)ccnc12
- inhibition [1]: 86.2% (active)
- inhibition [2]: 54.3% (active)
- inhibition [3]: 73.3% (active)
- inhibition [4]: 61.9% (active)
- inhibition [5]: 88.8% (active)
- inhibition [6]: 108% (active)
- inhibition [7]: 87% (active)
- inhibition [8]: 65.1% (active)

Compound: CN(Cc1ccccc1)C1=CC(=[N+]2CCCCC2)CC(C)(C)C1
- inhibition [1]: 43.1% (active)
- inhibition [2]: 73.6% (active)
- inhibition [3]: 44.8%
- inhibition [4]: 75.8% (active)
- inhibition [5]: 68% (active)
- inhibition [6]: 108% (active)
- inhibition [7]: 90.6% (active)
- inhibition [8]: 91.1% (active)

Compound: CC(=O)N(/N=C1\Sc2ccccc2C1=O)c1ccc(C)cc1C
- inhibition [1]: 54.1% (active)
- inhibition [2]: 37.7% (active)
- inhibition [3]: 2.03%
- inhibition [4]: 25.4% (active)
- inhibition [5]: -1.06%
- inhibition [6]: 11.9%
- inhibition [7]: 48.8% (active)
- inhibition [8]: -16.6%

Compound: CCN1/C(=C/c2ccc3cc(C)ccc3[n+]2CC)Sc2ccccc21
- inhibition [1]: 57% (active)
- inhibition [2]: 78.5% (active)
- inhibition [3]: 45%
- inhibition [4]: 80.2% (active)
- inhibition [5]: 72.2% (active)
- inhibition [6]: 105% (active)
- inhibition [7]: 92.3% (active)
- inhibition [8]: 82.7% (active)

Compound: CC[C@@H]1CCC[C@@H](O)[C@@H](C)C(=O)O[C@H](C)[C@@H](C)C/C=C(C)/C(OC)=C\C(=O)N(C)C([C@@H](C)CC)C(=O)N(C)[C@@H](C(C)C)C(=O)N(C)[C@@H](COC)C(=O)N2CCC[C@H]2C(=O)N(C)[C@@H](C(C)C)C(=O)N2CCC[C@H]2C(=O)O1 (stereo partly specified) ([NMeξIle][NMeV][NMeS](Me)P[NMeV]P; linker N-C via X1)
- inhibition [1]: 79.9% (active)
- inhibition [2]: 86.5% (active)
- inhibition [3]: 57.1% (active)
- inhibition [4]: 87.5% (active)
- inhibition [5]: 83% (active)
- inhibition [6]: 104% (active)
- inhibition [7]: 94.8% (active)
- inhibition [8]: 93.1% (active)

Compound: CCC1(OC(=O)CN(C)C)C(=O)OCc2c1cc1n(c2=O)Cc2cc3c(N)cccc3nc2-1 (stereo unspecified)
- inhibition [1]: 89.8% (active)
- inhibition [2]: 65.3% (active)
- inhibition [3]: 62.3% (active)
- inhibition [4]: 54.6% (active)
- inhibition [5]: 83.5% (active)
- inhibition [6]: 103% (active)
- inhibition [7]: 90.5% (active)
- inhibition [8]: 68.1% (active)

Compound: CCCCC[n+]1cccc2c3ccccc3ccc21
- inhibition [1]: 39.9%
- inhibition [2]: 59% (active)
- inhibition [3]: 30.7%
- inhibition [4]: 59% (active)
- inhibition [5]: 51.5% (active)
- inhibition [6]: 90% (active)
- inhibition [7]: 81.5% (active)
- inhibition [8]: 77% (active)

Compound: CC1(C)N=C(N)N=C(N)N1CCCCc1ccccc1
- inhibition [1]: 45.9% (active)
- inhibition [2]: 24.4%
- inhibition [3]: 56.8% (active)
- inhibition [4]: 30.3% (active)
- inhibition [5]: 61.4% (active)
- inhibition [6]: 48.8% (active)
- inhibition [7]: 38.2%
- inhibition [8]: 35.7% (active)
